Yp Topo-I inh: inhibitors of Yersinia pestis topoisomerase I. Y. pestis Topo-I cleavage product accumulation, plate reader. activity, % at 10 µM. 360,000 tested, 0.064% active. AID 504884; in the data active = activity above about 50%, passing the limit was not always enough
PriA SSB inh: blocks PriA binding to SSB C-terminal tail; AlphaScreen SSBct-PriA binding, biotinylated peptide; inhibition, % at 33 µM; 430,000 tested, 0.6% active; in the data active = inhibition mostly above about 37%, no sharp cut-off; inactive = mostly below about 20%;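 note: plate controls were negative control peptide for no effect and reference peptide for full effect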
PrP UTR inh: inhibition of PrP 5' UTR reporter expression; cell-based PrP 5' UTR mRNA reporter, plate reader; inhibition, % (concentration not given with the values); 340,000 tested, 0.35% active; in the data active = inhibition above about 52%; note: 0 = median of the neutral control wells
PfHsp40 rescue: compounds rescuing yeast from Plasmodium falciparum HSP40 toxicity; AID 504582; 340,000 tested, 0.68% active; S. cerevisiae expressing PfHsp40, growth rescue, ATP luminescence; growth rescue, % at 12.5 µM; in the data active = growth rescue above about 28%, passing the limit was not always enough;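 note: yeast W303a lacking pdr1 and pdr3 grown in galactose medium; growth measured after three days at 30 °C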
PrPC surface inh: cell surface PrPC inhibition, primary TR-FRET screen | P04156 | inhibition, % at 13.8 µM | TR-FRET read-out | 370,000 tested, 0.43% active | AID 720596; in the data active = inhibition above about 24%; note: 0% = median of the test wells and 100% = reference compound wells
BJeLR lethal: kills HRASV12-expressing BJeLR cells. BJeLR (HRASV12) viability, CellTiter-Glo ATP luminescence, 48 h. inhibition, % (test concentration not listed). 300,000 tested, 0.17% active. AID 1554; in the data active = inhibition above about 50%
* marks the source's active call; other numbers are inactive results; x = no result given. Most compounds without a hit are left out; they make up all but 1.7% or so of the library.

SMILES | Yp Topo-I inh | PriA SSB inh | PrP UTR inh | PfHsp40 rescue | PrPC surface inh | BJeLR lethal
COC(OC)c1ccnc(-c2ccc(OC(C)=O)cc2)n1 | 2 | -7 | -18 | 52* | 5 | 1
CCN(CC)c1ccc2cc(-c3nc4ccccc4n3C)c(=O)oc2c1 | 0 | -12 | -17 | 0 | 1 | 41
CCC(=O)N1CCCc2ccc(N)cc21 | x | 20 | x | x | x | x
CC(=C/c1ccc(C(C)C)cc1)/C=N/NC(=O)CSc1ccccn1 | 61* | x | -58 | 13 | 7 | -1
O=C(CSc1ncnc2ccccc12)Nc1nccs1 | x | 6 | x | x | x | x
CC(C)CCC[C@](C)(O)c1ccc(C(=O)O)cc1O | x | x | x | x | 2 | x
COc1ccc(-c2noc(CN3C(=O)COc4ccc(C(C)(C)C)cc43)n2)cc1OC | x | -20 | x | x | x | x
CC(Nc1cc(N2CCNCC2)ccc1[N+](=O)[O-])c1ccccc1 (stereo not drawn) | -16 | 13 | -8 | -1 | -1 | -17
COc1ccccc1[C@H](CNC(=O)C(=O)Nc1ccc(OC(F)(F)F)cc1)OC | x | -14 | x | x | x | x
O=C(Nc1cccc(Cl)c1)ON=C1c2ccccc2-c2ccccc21 | -3 | -5 | -34 | 37* | -1 | 4
CN(C)[C@@H](CNC(=O)C(=O)NCc1ccc(Cl)cc1)c1cccc2ccccc12 | x | -6 | x | x | x | x
Cc1cccc(OCc2nc(-c3ccccn3)n[nH]2)c1 | -4 | 90* | -25 | 1 | -2 | -2
CCC(=O)Nc1nnc(S(=O)(=O)N2CCCCCC2)s1 | -3 | 100* | -10 | 1 | 8 | -3
CCn1nc(C)c(CNC(=O)Cn2cnc3c([nH]c4cc(OC)c(OC)cc43)c2=O)c1C | x | -21 | x | x | x | x
C[C@@H](C[C@@H](O)[C@H](O)C(C)(C)O)[C@@H]1CC[C@]2(C)C3=CC[C@H]4C(C)(C)C(=O)CC[C@]4(C)[C@H]3CC[C@@]12C | 13 | 2 | -12 | -2 | 4 | 3
COc1cc2c(ccc3c4cc(OC)c(OC)cc4c[n+](C)c23)cc1O | -44 | -8 | 21 | 127* | -38 | x
COc1ccc(NC(=O)CSc2nccn2-c2ccccc2)c(OC)c1 | -4 | 28 | -14 | 1 | 5 | -3
Brc1ccc(-c2cn3nc4c(nc3n2)CCCC4)cc1 | 0 | -3 | 41 | -2 | -9 | 5
CCC(Oc1ccccc1)C(=O)Nc1nnc(C)s1 (stereo not drawn) | -3 | -15 | -1 | -2 | -3 | -4
c1cncc(-c2nc(NCCCn3ccnc3)c3ccccc3n2)c1 | -2 | 40* | 6 | 1 | -15 | 5
Cc1ccc(-n2ncc3c(=O)[nH]c(SCC(=O)N4CCCC4)nc32)cc1C | -5 | -3 | -12 | 1 | 7 | 12
Cc1ccc(Nc2ccc(S(=O)(=O)N3CCOCC3)cc2[N+](=O)[O-])cc1C | 12 | 69* | -6 | 2 | -4 | -3
Cc1ccccc1/C=C1\SC(=S)N(/N=C/c2cc([N+](=O)[O-])ccc2O)C1=O | 5 | x | -19 | 229* | -7 | -6
CCC(=O)Nc1ccc(SC#N)cc1C | -7 | -5 | -10 | 91* | 0 | 5
O=[N+]([O-])c1ccc(C=NNc2ccccc2)cc1 | -14 | 8 | -12 | 30* | 2 | x
SMILES | Yp Topo-I inh | PriA SSB inh | PrP UTR inh | PfHsp40 rescue | PrPC surface inh | BJeLR lethal
O=C(Cc1ccc(Cl)cc1)NCCn1ncc2c(=O)n(Cc3ccccc3F)cnc21 | x | -3 | x | x | x | x
CCOc1ccc2ncc(C#N)c(N3CCC(C(=O)Nc4cc(C)c(Cl)cc4OC)CC3)c2c1 | x | -18 | x | x | x | x
CN(C)c1ccc(C=c2c3cc(O)ccc3n3c2cc(-c2ccccc2)[n+]3C)cc1 | -35 | 84 | -20 | 295* | -33 | x
Cc1cccc(NC(=O)C[C@@H]2Sc3ccccc3NC2=O)c1C | x | -17 | x | x | x | x
COc1ccc(CN2CCCCCC2)cc1 | 6 | -6 | -9 | 0 | -11 | 4
NC(=NOC(=O)c1ccc2ccccc2c1)c1ccccc1Cl | x | -13 | x | x | x | x
O=C(Nc1nc(-c2ccccn2)cs1)C1=COCCO1 | x | 106* | x | x | x | x
CCN(Cc1cc(=O)n2ccsc2n1)c1cccc2ccccc12 | 23 | -2 | -13 | 178* | 13 | 0
Cc1ccc(NC(=O)CSc2n[nH]c(-c3ccccn3)n2)cc1 | -7 | 97* | -3 | 0 | 5 | 8
O=C(CSc1ccc(-c2ccccn2)nn1)Nc1ccccc1F | x | 84* | x | x | x | x
COc1ccc(C(=O)Nc2cccc(OC(=O)c3ccc(C)c(C)c3)c2)cc1 | -11 | -2 | -39 | 0 | 8 | 5
CCN1CCCc2cc(CCNC(=O)C(=O)NCCOC)ccc21 | x | 68* | x | x | x | x
COc1cc(C2=NOC(C(=O)NCc3cccs3)C2)cc(OC)c1OC (stereo not drawn) | -6 | -11 | -11 | -1 | 13 | 20
COc1ccc(NC(=O)NNC(=O)c2cc3ccccc3cc2O)cc1 | 10 | 1 | -33 | 90* | -4 | 0
COc1ccc(NS(=O)(=O)c2ccc(NC(=O)c3ccc(CN4CCOCC4)cc3)cc2)cc1 | 0 | 0 | -13 | 50* | 12 | 6
CCOC(=O)c1c(NC(=O)Cc2cccc3ccccc23)sc2c1CC[C@H](C)C2 | x | -10 | x | x | x | x
O=C(NCc1ccc(F)cc1F)c1ccc(Cn2ccnc2)cc1 | x | -6 | x | x | x | x
Cc1cccc(-c2nc(=S)c3c(n2CC2CCCO2)CCCC3)c1 (stereo not drawn) | x | -1 | x | x | x | x
CCN(CC)c1ccc(SS(=O)(=O)O)cc1 | 3 | 43* | 0 | 0 | 4 | -14
COc1ccc(N=Nc2c(C)n[nH]c2C)cc1 | -7 | 3 | -29 | 0 | 3 | -7
CCN1CCc2c(sc(NC(=O)c3cc4ccccc4cc3OC)c2C(N)=O)C1 | -10 | 5 | -5 | 2 | -5 | 60*
CCN1/C(=C/C=C/C=C/C=C/c2sc3ccccc3[n+]2CC)Sc2ccccc21 | 7 | x | 43 | -1 | -3 | 63*
COc1ccc(N2CCN(C(=O)c3ccc(COc4ccc([N+](=O)[O-])cc4)o3)CC2)cc1 | 36 | 40* | -22 | 2 | -2 | 11
Cc1cc(NC(=O)C(C)Cn2cncn2)no1 (stereo not drawn) | x | -25 | x | x | x | x
CCc1cccc2sc(N(CCCn3ccnc3)C(=O)c3ccco3)nc12 | x | 110* | x | x | x | x
SMILES | Yp Topo-I inh | PriA SSB inh | PrP UTR inh | PfHsp40 rescue | PrPC surface inh | BJeLR lethal
COC(=O)C1=C(C)NC(C)=C(C(=O)OC)C1c1ccccc1[N+](=O)[O-] | 2 | 8 | 11 | 37* | 1 | -11
COc1ccc(OC)c2c1C(=O)C(Cl)=C(Cl)C2=O | 0 | 1 | -6 | 613* | 1 | 91*
Cc1ccc(S(=O)(=O)N2[C@@H](c3ccc(Cl)cc3)C(C(=O)O)=CC[C@H]2c2ccc(C(C)C)cc2)cc1 | 6 | 7 | -1 | 6 | 1 | x
Cc1cccc(N=Nc2ccc(N(C)C)cc2)c1 | -3 | 55* | -6 | 3 | 6 | -5
CCOC(=O)[C@@H]1[C@H]2COc3ccccc3[C@@H]2N2C(=O)N(c3ccc(C(F)(F)F)cc3)C(=O)[C@@]12C | 6 | 19 | -14 | 1 | -2 | x
N=C(N)Sc1c(-c2ccccc2)[nH]c2ccccc12 | x | 37* | x | x | x | x
CCOC(=O)c1cnc(-n2nc(C)cc2C)[nH]c1=O | 8 | 13 | 3 | -2 | -3 | 1
Cn1c(SCC(=O)NCc2cccs2)nnc1-c1ccncc1 | 56* | -7 | -8 | -1 | 3 | -6
O=c1c2ccccc2nc(-c2ccc([N+](=O)[O-])cc2)n1O | -13 | -11 | -12 | 30* | -6 | 18

Source: PubChem BioAssay (several laboratories)
